Test results published in PubChem BioAssay (NCATS).
Inconclusive results are not listed. The source made the active and inactive calls. Calls come from the whole dose curve; as a rule, active = well fitted inhibition curve with a large enough effect; inconclusive = small, poorly fitted or top-dose-only effect; inactive = flat fitted curve, though single readings scatter.

Columns and labels:
Experiment in all cases: qHTS profiling for inhibitors of Plasmodium falciparum proliferation (AID 504749); note: nearly all actives have a fitted effect of over 60% in size
Details in all cases: P. falciparum in erythrocytes, SYBR Green DNA, 72 h; series mostly up to 28.7 µM
GB4 = system: GB4
How it was run: (§1)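 Three-day growth assay of blood-stage parasites in erythrocytes (0.3% parasitemia, 2.5% hematocrit) at 37 C, 5% CO2, quantified by SYBR Green DNA staining after overnight detergent lysis.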

HB3 = system: HB3
How it was run: as §1

ICS = system: ICS
How it was run: as §1

N140 = system: N140
How it was run: as §1

P93_24 = system: P93_24
How it was run: as §1

P94_40 = system: P94_40
How it was run: as §1

PAD = system: PAD
How it was run: as §1

PC15 = system: PC15
How it was run: as §1

PC26 = system: PC26
How it was run: as §1

JCK = system: JCK
How it was run: as §1

Measured: Potency
Potency is the fitted concentration of half-maximal effect.

CC(NCCC(c1ccccc1)c1ccccc1)c1ccccc1 (centres undefined)
active: GB4 15.1 µM | HB3 10 µM | ICS 2.24 µM | N140 11.2 µM | P93_24 12.6 µM | P94_40 11.2 µM | PAD 12.6 µM | PC15 11.2 µM | PC26 8.49 µM

CCCCCCCCCCCCCCCC[N+](C)(C)Cc1ccccc1
active: GB4 5.36 µM | ICS 2.82 µM | N140 14.1 µM | P93_24 1.12 µM | P94_40 1.58 µM | PAD 5.62 µM | PC15 7.94 µM | PC26 9.53 µM

Nc1ncnc2nc[nH]c12
inactive: GB4 | HB3 | ICS | JCK | N140 | P93_24 | P94_40 | PAD | PC15 | PC26

CN1CCCN(C(c2ccccc2)c2ccc(Cl)cc2)CC1 (centres undefined)
active: GB4 13.5 µM | ICS 8.91 µM | N140 10 µM | P93_24 7.08 µM | PAD 5.62 µM

O=C(Nc1ccc(Cl)cc1)Nc1ccc(Cl)c(Cl)c1
active: GB4 2.39 µM | HB3 11.2 µM | ICS 0.631 µM | JCK 10 µM | N140 2 µM | P93_24 3.55 µM | P94_40 2.82 µM | PAD 2.24 µM | PC15 2.51 µM | PC26 1.51 µM

Nc1c2ccccc2nc2ccccc12
active: GB4 10.7 µM | ICS 7.94 µM | N140 5.01 µM | P93_24 7.08 µM | P94_40 5.62 µM | PAD 7.94 µM | PC15 11.2 µM | PC26 15.1 µM

O=[N+]([O-])c1ccc(O)c2ncccc12
active: GB4 15.1 µM | ICS 12.6 µM
inactive: PAD | PC15 | PC26

CCCCCCCCCCCCCC[N+](C)(C)C
active: GB4 5.36 µM | HB3 6.31 µM | ICS 2.51 µM | N140 6.31 µM | P93_24 5.01 µM | P94_40 6.31 µM | PAD 10 µM | PC26 6.01 µM

CN1CCC(Nc2ncc3ncnc(Nc4ccc(F)c(Cl)c4)c3n2)CC1
active: GB4 13.5 µM | ICS 6.31 µM | JCK 7.94 µM | N140 10 µM | P93_24 7.08 µM | P94_40 8.91 µM

Nc1ccc2cc3ccc(N)cc3nc2c1
active: GB4 13.5 µM | ICS 2.82 µM

O=S(=O)(O)c1ccc2nc(-c3ccccc3)[nH]c2c1
inactive: GB4 | HB3 | ICS | JCK | N140 | P93_24 | P94_40 | PAD | PC15 | PC26

CCCCCCCCCCCCCCCC[n+]1ccccc1
active: GB4 3.38 µM | ICS 2.51 µM | N140 8.91 µM | P93_24 7.94 µM | P94_40 8.91 µM | PAD 12.6 µM | PC15 10 µM | PC26 12 µM
